Experimental data as given in PubChem BioAssay.
Calls of active or inactive are those of the source. Unless noted, how the calls were made is not given here.

Key:
[1] = compounds binding Alexa647 anti-His antibody – biochemical, small-molecule microarray, 635 nm fluorescence, artefact control for SMM control protein annotation, primary screen (AID 1128); conditions: higher = more signal;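 further: score merges feature fluorescence with signal-to-noise for each printed compound spot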
[2] = system: Human papillomavirus type 1a E7 protein (residues 1-88); experiment: HPV1a E7 small-molecule binders, primary screen, biochemical, small-molecule microarray, residues 1-88, 635 nm (AID 1129); conditions: small-molecule microarray binding, fluorescence 635 nm; higher = more signal
[3] = target: Focal adhesion kinase 1 (Homo sapiens) (UniProt Q05397); experiment: PTK2 protein binding on printed compound slides – biochemical, small-molecule microarray, 635/667 nm fluorescence, BSA, DTT, primary screen (AID 1130); conditions: 635 nm fluorescence, higher = more signal;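 further: composite of spot emission at 667 nm and signal to noise over triplicate slides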
Chain of Focal adhesion kinase 1 (Homo sapiens) (Q05397 whole entry, looked up): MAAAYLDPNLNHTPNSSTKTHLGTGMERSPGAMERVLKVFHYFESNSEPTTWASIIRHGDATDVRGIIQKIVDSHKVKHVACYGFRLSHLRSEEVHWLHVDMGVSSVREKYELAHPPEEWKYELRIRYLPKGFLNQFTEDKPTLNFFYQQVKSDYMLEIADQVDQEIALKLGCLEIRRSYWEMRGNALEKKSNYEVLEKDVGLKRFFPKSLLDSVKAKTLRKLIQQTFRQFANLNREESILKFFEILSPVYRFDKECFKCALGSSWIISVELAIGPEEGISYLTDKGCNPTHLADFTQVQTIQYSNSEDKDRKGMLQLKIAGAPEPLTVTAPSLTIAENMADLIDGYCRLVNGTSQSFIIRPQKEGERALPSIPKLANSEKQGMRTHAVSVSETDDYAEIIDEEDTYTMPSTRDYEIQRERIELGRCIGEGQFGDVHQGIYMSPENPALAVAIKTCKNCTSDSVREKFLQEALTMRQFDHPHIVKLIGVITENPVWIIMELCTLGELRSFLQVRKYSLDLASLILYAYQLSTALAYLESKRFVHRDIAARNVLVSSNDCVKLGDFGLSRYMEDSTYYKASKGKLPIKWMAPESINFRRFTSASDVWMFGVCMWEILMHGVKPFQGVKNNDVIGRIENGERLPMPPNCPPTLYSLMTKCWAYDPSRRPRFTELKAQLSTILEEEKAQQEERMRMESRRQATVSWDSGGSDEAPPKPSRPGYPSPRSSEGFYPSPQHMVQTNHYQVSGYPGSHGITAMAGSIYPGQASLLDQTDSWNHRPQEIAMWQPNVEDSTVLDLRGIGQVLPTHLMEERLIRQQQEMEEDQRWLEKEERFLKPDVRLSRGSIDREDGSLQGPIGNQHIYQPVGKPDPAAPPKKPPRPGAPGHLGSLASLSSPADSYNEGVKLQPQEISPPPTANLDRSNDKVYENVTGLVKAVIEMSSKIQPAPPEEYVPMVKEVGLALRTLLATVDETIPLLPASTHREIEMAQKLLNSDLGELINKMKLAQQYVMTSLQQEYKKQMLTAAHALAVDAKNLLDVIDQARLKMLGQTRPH

[4] = system: Fibrinogen (Alexa647-labelled); experiment: Alexa647-fibrinogen binding to printed small molecules – biochemical, small-molecule microarray, 635/667 nm fluorescence, artefact control for SMM control-protein annotation, profiling panel (AID 1131); conditions: fibrinogen-A647 binding fluorescence, higher = more signal;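 further: z-score merges 667 nm fluorescence with per-spot signal-to-noise over triplicate slides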
[5] = target: Follistatin (Homo sapiens) (UniProt P19883); experiment: FST protein binding to printed compounds – biochemical, small-molecule microarray, 635/667 nm fluorescence, primary screen (AID 1132); conditions: 635 nm fluorescence, higher = more signal
Chain of Follistatin (Homo sapiens) (P19883 whole entry, looked up): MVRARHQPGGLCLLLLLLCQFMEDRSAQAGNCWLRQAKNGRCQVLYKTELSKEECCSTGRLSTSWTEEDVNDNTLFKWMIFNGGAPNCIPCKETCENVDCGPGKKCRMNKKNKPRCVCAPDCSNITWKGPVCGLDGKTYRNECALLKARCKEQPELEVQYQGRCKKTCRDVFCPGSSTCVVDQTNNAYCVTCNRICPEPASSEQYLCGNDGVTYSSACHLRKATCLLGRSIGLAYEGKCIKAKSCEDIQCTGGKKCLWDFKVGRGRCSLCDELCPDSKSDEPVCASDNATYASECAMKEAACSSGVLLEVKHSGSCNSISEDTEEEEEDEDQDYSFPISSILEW

[6] = target: Fibroblast growth factor 2 (Homo sapiens) (UniProt P09038); experiment: basic fibroblast growth factor binding to printed compounds – biochemical, small-molecule microarray, 635/667 nm fluorescence, primary screen (AID 1133); conditions: FGF2, fluorescence 635/667, higher = more signal
Chain of Fibroblast growth factor 2 (Homo sapiens) (P09038 whole entry, looked up): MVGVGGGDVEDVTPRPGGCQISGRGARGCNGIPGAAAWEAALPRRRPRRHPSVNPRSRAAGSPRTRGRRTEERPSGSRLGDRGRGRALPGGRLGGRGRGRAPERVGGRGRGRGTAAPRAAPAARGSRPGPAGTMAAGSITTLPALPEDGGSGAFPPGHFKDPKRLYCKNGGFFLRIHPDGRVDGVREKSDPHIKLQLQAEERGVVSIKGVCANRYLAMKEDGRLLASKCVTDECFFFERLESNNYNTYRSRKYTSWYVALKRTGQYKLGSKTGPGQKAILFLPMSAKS

[7] = JC-1 mitochondrial potential readout, lung cancer cells – cell-based, A549, JC-1 fluorescence, basal, 24 h, 100 nL, profiling panel (AID 1138); conditions: higher = more signal;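 further: A549 lung adenocarcinoma cells under basal conditions with no added stimulus; test concentration not given here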
Lefty1 = Lefty1 protein binding to printed compounds – biochemical, small-molecule microarray, 635/667 nm fluorescence, primary screen (AID 1139); conditions: fluorescence 635/667, higher = more signal
[8] = system: wheat germ agglutinin (Triticum aestivum), Alexa647-labelled; experiment: Alexa647-WGA lectin binding to printed small molecules – biochemical, small-molecule microarray, 635/667 nm fluorescence, artefact control for SMM control-protein annotation, profiling panel (AID 1140); conditions: WGA-A647 binding, 635 nm fluorescence, higher = more signal;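 further: score merges 667 nm feature emission with signal to noise over triplicate slides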
[9] = target: Luciferin 4-monooxygenase (Photinus pyralis) (UniProt P08659); experiment: inhibition of purified Photinus pyralis luciferase – biochemical, luminescence, purified enzyme, 2006 set, primary screen (AID 1141); conditions: purified firefly luciferase, SteadyGlo luminescence, 30 min; higher = more signal, called active from +8 up or from −8 down;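 further: cell-free assay with purified firefly luciferase at 100 ng per well in PBS; test concentration not given here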
Chain of Luciferin 4-monooxygenase (Photinus pyralis) (P08659 whole entry, looked up): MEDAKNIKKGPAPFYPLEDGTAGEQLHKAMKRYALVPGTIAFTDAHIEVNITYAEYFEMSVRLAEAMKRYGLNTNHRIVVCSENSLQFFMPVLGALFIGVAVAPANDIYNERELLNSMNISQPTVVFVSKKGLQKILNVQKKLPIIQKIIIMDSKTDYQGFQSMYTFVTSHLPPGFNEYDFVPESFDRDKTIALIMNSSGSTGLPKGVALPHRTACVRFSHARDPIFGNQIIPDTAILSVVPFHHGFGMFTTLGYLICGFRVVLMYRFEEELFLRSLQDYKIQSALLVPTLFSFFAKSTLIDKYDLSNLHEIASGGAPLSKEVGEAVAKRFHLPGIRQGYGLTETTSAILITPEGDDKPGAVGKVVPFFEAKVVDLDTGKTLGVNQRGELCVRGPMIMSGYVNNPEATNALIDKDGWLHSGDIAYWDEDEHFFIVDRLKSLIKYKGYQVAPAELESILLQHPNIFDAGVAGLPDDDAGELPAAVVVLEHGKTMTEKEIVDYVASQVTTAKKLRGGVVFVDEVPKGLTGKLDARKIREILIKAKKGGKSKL

[10] = system: Wnt5a (protein binding on small-molecule microarray); experiment: small molecules binding Wnt5a protein – biophysical, small-molecule microarray, 635/667 nm fluorescence, primary screen (AID 1142); conditions: 635 nm fluorescence, higher = more signal;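 further: fluorescence read at 667 nm with signal to noise per printed feature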
[11] = ATP-based viability of Huh7 replicon cells – cell-based, CellTiter-Glo luminescence, basal, 48 h, cytotoxicity control for HCV replication inhibitor project, primary screen (AID 1143); conditions: higher = more signal, called active from +8 up or from −8 down;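 further: Huh7 hepatoma cells carrying a hepatitis C replication reporter with no stimulus; test concentration not given here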
[12] = Pseudomonas biofilm growth suppression – PAO1 strain, BacTiter-Glo luminescence, LB-PBS, primary screen (AID 1144); conditions: P. aeruginosa PAO1 biofilm, 12 h, higher = more signal
[13] = basal CRE-LacZ reporter activity in PC12 – cell-based, unstimulated, primary screen (AID 1145); conditions: no forskolin, luminescence, 4.5 h, higher = more signal, called active from +8 up or from −8 down
[14] = forskolin-driven CRE-LacZ activity in PC12 – cell-based, CRE-LacZ reporter, forskolin-stimulated, primary screen (AID 1146); conditions: luminescence, 4.5 h, higher = more signal, called active from +8 up or from −8 down;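 further: PC12 cells with 6xCRE LacZ reporter stimulated by forskolin 10 µM; beta-galactosidase reporter signal reflecting CREB driven transcription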
[15] = target: Streptavidin (Streptomyces avidinii) (UniProt P22629); experiment: compounds binding control protein streptavidin – biophysical, small-molecule microarray, 635/667 nm fluorescence, artefact control for SMM compound annotation, primary screen (AID 1147); conditions: higher = more signal;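 further: signal reflects streptavidin binding to arrayed compounds as a control protein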
Chain of Streptavidin (Streptomyces avidinii) (P22629 whole entry, looked up): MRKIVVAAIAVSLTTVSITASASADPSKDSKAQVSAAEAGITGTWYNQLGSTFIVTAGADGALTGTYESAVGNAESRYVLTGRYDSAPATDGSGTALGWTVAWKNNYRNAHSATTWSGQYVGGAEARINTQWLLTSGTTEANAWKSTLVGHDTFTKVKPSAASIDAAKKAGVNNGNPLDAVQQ

[16] = probe aInhba binding on compound microarray – biochemical, small-molecule microarray, 635/667 nm fluorescence, primary screen (AID 1148); conditions: higher = more signal;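 further: score merges 667nm spot fluorescence with signal-to-noise for antibody binding to printed compounds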
Torsin-1A (Homo sapiens) [17] = target: Torsin-1A (Homo sapiens) (UniProt O14656); experiment: TOR1A wild-type binding on microarray – cell lysate, small-molecule microarray, lysate, 635/667 nm, primary screen (AID 1149); conditions: COS7 hTOR1A-WT lysate, 635 nm fluorescence, higher = more signal
Chain of Torsin-1A (Homo sapiens) (O14656 whole entry, looked up): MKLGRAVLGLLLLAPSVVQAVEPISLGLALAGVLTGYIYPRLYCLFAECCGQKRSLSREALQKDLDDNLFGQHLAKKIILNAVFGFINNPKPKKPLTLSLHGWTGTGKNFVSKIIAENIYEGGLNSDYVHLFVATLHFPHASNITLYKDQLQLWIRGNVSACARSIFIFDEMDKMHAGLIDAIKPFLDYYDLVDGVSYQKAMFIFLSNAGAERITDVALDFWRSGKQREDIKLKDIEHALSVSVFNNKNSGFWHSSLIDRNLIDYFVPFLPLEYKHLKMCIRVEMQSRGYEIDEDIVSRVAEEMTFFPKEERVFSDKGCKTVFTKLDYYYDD

Torsin-1A (Homo sapiens) [18] = target: Torsin-1A (Homo sapiens) (UniProt O14656); experiment: torsin A mutant lysate binding on microarrays – cell lysate, small-molecule microarray, COS7 lysate, 635/667 nm fluorescence, primary screen (AID 1150); conditions: COS7 hTOR1A mutant lysate, 635 nm fluorescence, higher = more signal;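 further: score pools 667 nm emission and signal to noise measuring lysate protein binding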
[19] = system: Sonic hedgehog protein (Shh); experiment: Sonic hedgehog microarray binding compounds – biochemical, small-molecule microarray, 635/667 nm fluorescence, primary screen (AID 1151); conditions: 635 nm fluorescence, higher = more signal;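 further: Shh protein binding to compounds spotted on small-molecule microarray slides; score combines spot fluorescence intensity with signal-to-noise across triplicate slides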

Compound	composite z-score [1]	composite z-score [2]	composite z-score [3]	composite z-score [4]	composite z-score [5]	composite z-score [6]	z-score [7]	composite z-score (Lefty1)	composite z-score [8]	z-score [9]	composite z-score [10]	z-score [11]	z-score [12]	z-score [13]	z-score [14]	composite z-score [15]	composite z-score [16]	composite z-score (Torsin-1A (Homo sapiens) [17])	composite z-score (Torsin-1A (Homo sapiens) [18])	composite z-score [19]
CO[C@@H]1COC(=O)CCC[C@@H](C)[C@H](OC)COC(=O)[C@H](Cc2ccccc2)NC(=O)CC=C[C@H]1C	0.393	-2.53	-0.268	-0.876	1.29	0.273	-0.972	0.978	-0.271	-0.418 (inactive)	-0.706	-1.08 (inactive)	-0.894 (inactive)	0.0897 (inactive)	1.18 (inactive)	-0.431	-0.159	1.34	-0.0271	1.99
NCCCCCNC(=O)[C@@H]1C[C@@H]2C(=O)N3CCC[C@H]3C(=O)N2[C@@H]1c1cccc(OCCO)c1	1.83	0.689	1.13	0.974	1.34	0.878	-0.269	0.437	0.881	-0.115 (inactive)	0.369	0.902 (inactive)	-0.0862 (inactive)	-0.264 (inactive)	0.325 (inactive)	0.899	1.15	-0.0659	1.36	0.696
CCCNC(=O)OC[C@H]1O[C@H](CCON=C2[C@H]3CCn4c(=O)n(-c5ccccc5)c(=O)n4[C@H]3[C@H](O)[C@@H]3O[C@H]23)C=C[C@@H]1Oc1ccc(OC)cc1	-0.429	0.281	0.172	0.297	0.146	0.409	-0.0269	0.502	0.201	0.0766 (inactive)	0.14	-0.0238 (inactive)	1.01 (inactive)	0.899 (inactive)	0.301 (inactive)	-0.28	0.0294	0.0932	0.565	0.572
CCc1cccc(NC(=O)O[C@H]2[C@H](OC(=O)Nc3ccc4c(c3)OCO4)[C@@H](OC(=O)Nc3ccc4c(c3)OCO4)[C@@H](OC)O[C@@H]2CO)c1	0.646	1.25	-0.106	0.992	1.03	0.528	-0.321	1.36	0.809	-7.34 (inactive)	0.546	-3.35 (inactive)	-1.21 (inactive)	0.101 (inactive)	-0.684 (inactive)	1.28	0.0073	1.14	0.731	1.76
CC(C)C[C@@H]1NC(=O)[C@H]2C[C@@H](C(=O)O)[C@@H](c3ccc(O)cc3)N2C1=O	3.44	-0.526	-0.199	-0.0448	1.34	0.85	-0.986	0.874	0.242	-1.2 (inactive)	0.0112	-0.354 (inactive)	-0.1 (inactive)	0.281 (inactive)	-0.627 (inactive)	0.0925	-0.0521	0.884	0.285	1.67
Cc1ccc(F)cc1S(=O)(=O)N[C@@H]1CCN(Cc2ccc(CC(C)C)cc2)C1	-0.016	-0.381	0.132	0.129	0.111	-0.367	-0.391	0.163	0.0831	0.886 (inactive)	-0.524	-4.94 (inactive)	-0.158 (inactive)	-0.683 (inactive)	0.673 (inactive)	-0.758	-0.231	0.492	-0.859	0.15
COC(=O)[C@@]1(Cc2ccc(F)cc2)[C@H]2c3cc(C(=O)N(C)C)n(Cc4ccc(OC)c(OC)c4)c3C[C@H]2CN1C(=O)c1ccccc1	0.835	-0.267	1.71	0.661	-0.405	-0.346	0.362	-0.614	0.63	1.22 (inactive)	0.702	-3.26 (inactive)	-0.642 (inactive)	0.194 (inactive)	0.426 (inactive)	0.319	0.351	0.0209	0.1	-0.715
CCOC(=O)NN=C1C[C@@H](O)[C@@H](O)[C@@H]2[C@@H]3C(=O)N(C4CCCCC4)C(=O)[C@@H]3CC[C@@H]12	0.327	-0.18	0.287	0.5	0.267	0.365	0.497	0.319	0.0034	-0.182 (inactive)	0.133	0.392 (inactive)	0.471 (inactive)	0.16 (inactive)	0.366 (inactive)	0.132	-0.0987	0.597	0.726	0.0717
CC(CCN1CCc2nc(-c3ccccc3)c(-c3ccccc3)cc2C1)=NOC(C)CN1CCCCc2nc(C)c(C)cc21 (stereo not given)	0.605	0.791	0.718	0.845	0.47	0.489	1.52	0.593	0.264	-0.0959 (inactive)	0.0802	0.168 (inactive)	-0.075 (inactive)	-0.147 (inactive)	0.0715 (inactive)	0.393	-0.0195	0.319	0.278	0.569
COC(=O)[C@H](C)NC(=O)CCC1CC(OC(=O)NCc2ccc3c(c2)OCO3)CC2(CCCC(COC(=O)NCCOc3ccccc3)O2)O1 (stereo not given in full)	0.486	1.15	0.0281	0.59	0.463	1.09	1.09	0.735	0.262	-0.314 (inactive)	0.12	-1.55 (inactive)	-1.53 (inactive)	-0.349 (inactive)	-0.422 (inactive)	0.607	-0.128	0.248	0.492	1.67
